Screening results (PubChem BioAssay)
Hits are enriched below; roughly 18% of the tested compounds scored in any of these assays.
TDP1 inh: TDP1 (human) enzyme inhibition | AID 485290 | Potency, µM (doses to about 130 µM), for the others: at the highest dose activity change, negative = inhibition, hits mostly inhibitors | 0.28% of 350,000 active | recombinant TDP1, AlphaScreen DNA substrate cleavage | Q9NUW8; note: potency is the fitted concentration of half-maximal effect; % is set by controls: 0 for no effect and ±100 for the full control effect; nearly all actives have a fitted effect of over 40% in size
Target sequence (Q9NUW8 whole entry, looked up): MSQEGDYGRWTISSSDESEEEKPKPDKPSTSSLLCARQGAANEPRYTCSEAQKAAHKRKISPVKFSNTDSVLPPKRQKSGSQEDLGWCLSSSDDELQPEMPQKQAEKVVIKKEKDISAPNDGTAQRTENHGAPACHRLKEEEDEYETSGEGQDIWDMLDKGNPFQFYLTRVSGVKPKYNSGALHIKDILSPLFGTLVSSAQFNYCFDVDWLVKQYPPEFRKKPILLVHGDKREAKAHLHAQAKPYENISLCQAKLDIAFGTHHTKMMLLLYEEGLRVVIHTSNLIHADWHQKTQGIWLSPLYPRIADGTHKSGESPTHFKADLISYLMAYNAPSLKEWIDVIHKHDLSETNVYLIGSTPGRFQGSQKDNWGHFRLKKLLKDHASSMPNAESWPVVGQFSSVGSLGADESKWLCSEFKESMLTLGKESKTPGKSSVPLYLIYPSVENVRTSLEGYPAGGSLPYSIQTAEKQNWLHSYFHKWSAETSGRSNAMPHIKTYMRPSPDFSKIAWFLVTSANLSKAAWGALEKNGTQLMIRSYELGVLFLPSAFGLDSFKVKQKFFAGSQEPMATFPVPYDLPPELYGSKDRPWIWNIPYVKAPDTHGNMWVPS
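Tdp1 1 nM final; 15 min RT w/ cpd; substrate 15 nM, 5 min; beads 10 ug/ml, 10 min; AlphaScreen read. Neg ctrl: no enzyme.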
TDP1 cell CPT: growth inhibition of DT40 Tdp1-/-;hTDP1 cells with camptothecin (screen for TDP1 inhibitors); 12% of 420,000 active; Potency, µM (doses to about 46.2 µM), for the others: at the top dose activity change, negative = growth inhibition, most hits filed as inhibitors; chicken DT40 Tdp1-/-;hTDP1 cells + 20 nM CPT, ATP luminescence, 48 h; note: potency is the fitted concentration of half-maximal effect; % is set by controls: 0 for no effect and ±100 for the full control effect; nearly all actives have a fitted effect of over 55% in size
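Cell growth measured by CellTiter-Glo luminescence after a minimum 48 h, 37 C compound exposure with 20 nM CPT in Tdp1-knockout DT40 cells stably expressing hTDP1, seeded 400/well; qHTS titration format.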
DT40 TDP1 no CPT: qHTS for Inhibitors of human tyrosyl-DNA phosphodiesterase 1 (TDP1): qHTS in cells in absence of CPT. DT40 Tdp1-/- hTDP1 cells, no CPT, ATP luminescence, 48 h. Potency, µM (series often up to 46.2 µM), for the others: top-dose activity change, negative = growth inhibition, most hits filed as inhibitors. 15% of 420,000 active; note: potency is the fitted concentration of half-maximal effect; % is set by controls: 0 for no effect and ±100 for the full control effect; nearly all actives have a fitted effect of over 55% in size
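No-CPT arm: Tdp1-/-;hTDP1 DT40 cells (400/well) plus compounds, incubated ≥48 hr at 37 °C. Readout CellTiter-Glo luminescence.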
HepG2 tox: HepG2 cytotoxicity, counter-screen for TGF-b inhibitors | 0.76% of 410,000 active | HepG2 CAGA-GFP viability, ATP luminescence, 18 h | Potency, µM (titrated, usually from 46.1 µM), without a hit: at the highest dose activity change, negative = cytotoxicity, hits mostly cytotoxic; note: potency is the fitted concentration of half-maximal effect
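CellTiter-Glo luminescence gave cytotoxicity after 18 hours at 37 degrees C. The cells were HepG2 CAGA-GFP in 1% FBS DMEM, stimulated with 500 pg/mL TGF-beta after compound addition. %Activity was normalised to no-cell wells (complete cell-killing) and DMSO (no toxicity), and curves were fitted and classified.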
IL-1B inflam inh: inflammasome signaling inhibition, IL-1 beta readout | THP-1 LPS/ATP IL-1B secretion, AlphaLISA, 16 h; active compounds read low | 4.7% of 360,000 active | activity change, % at 57.5 µM; in the data active = activity change below about -50%; inconclusive = mostly about -30% to -49%; note: % is set by controls: 0 for no effect and ±100 for the full control effect
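Secreted IL-1B measured by AlphaLISA bead assay after 16 h compound exposure of THP-1 cells; compounds (final up to 57.5 uM) added 1 h before LPS (250 ng/mL) and ATP (1.25 mM) stimulation; lower signal means less secretion.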
TGFb inhibitor: inhibitors of TGF-b signaling; HepG2 CAGA-GFP TGF-b/SMAD3 reporter, GFP fluorescence, 18 h; TGF-beta stimulated, 500 pg/mL final; Potency, µM (titrated, usually from 46.1 µM), inactives show top-dose activity, negative = inhibition, actives largely listed as inhibitors; AID 588855; 1.2% of 410,000 active; note: potency is the fitted concentration of half-maximal effect; % is set by controls: 0 for no effect and ±100 for the full control effect; nearly all actives have a fitted effect of over 65% in size
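Read-out: total well GFP (ex488/em500-530) summed from mean per-cell fluorescence. Cells: HEPG2 CAGA-GFP, 1% FBS DMEM, 18 h at 37 degrees C with 500 pg/mL final TGF-beta. Unstimulated wells served as the full-inhibition control; stimulated DMSO wells = 0%.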
* hit, by the source's call; i = inactive; ? = inconclusive; / = not tested or not shown; [ ] = dose if it differs, or a comment. Unless noted, calls come from the whole dose curve; as a rule, active = well fitted curve in the direction sought with a large enough effect; inconclusive = small, poorly fitted or top-dose-only effect, or another doubt; inactive = no such curve, though single readings can be large; an effect the other way counts as inactive or inconclusive.

SMILES | TDP1 inh | TDP1 cell CPT | DT40 TDP1 no CPT | HepG2 tox | IL-1B inflam inh | TGFb inhibitor
COc1ccc(NC(=O)c2c(NCc3cccs3)sc3c2CCCC3)cc1 | 3% | ? | 21µM* | -56% | / | ?
COc1ccccc1OCCCCn1c(-c2ccc(Cl)cc2)nc2ccccc2c1=O | / | -20% | -10% | -13% | / | -1%
COc1ccc(C(=O)N2CCCC(c3cc(C(=O)NCc4ccccc4)no3)C2)cc1 (configuration not stated) | / | ? | ? | -19% | 2 | 2%
CCCCCC(O)/C=C/C=C\CCCCCCCC(=O)O (configuration not stated) | 4% | / | / | / | / | /
CCCOC(=O)c1cccc(NC(=O)CSc2nnc3cc(C)c4ccccc4n23)c1 | 2% | -21% | -4% | -12% | / | -23%
CC(C)(C)Cn1nc(-c2ccc(Cl)cc2)c2c(N)ncnc21 | ? | 8.4µM* | ? | / | / | /
O[C@H]1CN(Cc2cccs2)[C@@H](c2ccccc2)C[C@@H]1n1cc(C2CC2)nn1 | / | -7% | 10% | -11% | 34 | -1%
CCOC(=O)c1cc(=O)nc(N)s1 | / | -25% | -5% | -7% | ? | -1%
O=S(=O)(N/N=C1\CC(c2ccccc2)Oc2ccccc21)c1ccccc1 (configuration not stated) | 2% | -13% | -13% | -19% | -27 | -5%
CCOc1ccccc1NS(=O)(=O)c1cc(-c2cnc(C3CC3)o2)ccc1C | 6% | -20% | ? | -49% | / | -25%
Fc1cc(F)cc(NC(=S)Nc2ccccc2N2CCOCC2)c1 | 8% | -15% | 26µM* | -4% | -9 | 5%
COc1ccc(CCNC(=O)C(C(=O)c2ccccc2)n2cc(Cl)ccc2=O)cc1OC (configuration not stated) | 3% | -12% | -21% | 0% | 9 | ?
Cc1cc(F)ccc1C(O)c1ncc(-c2ccccc2Cl)[nH]1 (configuration not stated) | / | ? | -18% | -10% | -21 | 2%
Fc1ccc(CNc2nc(-c3ccccc3)cc(C(F)(F)F)n2)cc1 | -15% | 21µM* | ? | -36% | / | -14%
CC/C=C/[C@@H](c1ccccc1)[C@H](C)C(O)CC(=O)SC(C)(C)C (some centres not stated) | -14% | / | / | -33% | / | ?
COc1ccc(-c2cccc(C3CC=CC4C3C(=O)N(Cc3ccccc3)C4c3ccc(C(F)(F)F)cc3)c2)cc1 (configuration not stated) | 10% | ? | 15µM* | -8% | 48 | -13%
Cc1nc2ccc(C(=O)N3CCN(c4ccccc4)CC3)cn2c1N(C)C(=O)CCc1ccccc1 | / | ? | ? | -10% | 14 | -19%
CCCCn1cc[n+](C)c1 | 6% | / | / | / | / | /
CC1(C(=O)NS(=O)(=O)C2CC2)CCN(C(=O)c2ccccc2F)C1 (configuration not stated) | / | 4% | -6% | 0% | 16 | 5%
CC(C)C[C@@H](CN1CCC[C@@H]1CN1C(=S)NC[C@@H]1Cc1ccccc1)N1C[C@H](Cc2ccc(O)cc2)N(CC2CCCCC2)C1=S | / | ? | 23µM* | -17% | 8 | ?
O=S(=O)(c1cc(Cl)cc(Cl)c1)N1CCC2CC1c1cc(Cl)ccc12 (configuration not stated) | / | ? | ? | -7% | 20 | ?
Cc1cc(C)nc(N/N=C/c2ccccc2OCc2ccc(Cl)cc2)n1 | 4% | 16µM* | ? | -61% | 10 | -24%
COC(=O)Cn1c(=NC(=O)c2ccc(OC)cc2)sc2cc(OC)ccc21 | -3% | ? | 9.2µM* | 1% | -4 | 16%
Cc1cc(C)cc(NC(=O)C2CCCN(c3nnc(-n4c(C)ccc4C)s3)C2)c1 (configuration not stated) | 10% | 26µM* | ? | 0% | / | ?
O=C1CC(c2ccco2)Cc2[nH]c(=O)c(C(=O)Nc3ccccc3)cc21 (configuration not stated) | / | ? | 10µM* | -11% | / | 6%
SMILES | TDP1 inh | TDP1 cell CPT | DT40 TDP1 no CPT | HepG2 tox | IL-1B inflam inh | TGFb inhibitor
COc1ccc(CNC(=O)C(=O)NCC(c2cccnc2)N2CCN(c3ccccc3)CC2)cc1 (configuration not stated) | 3% | 16µM* | 13µM* | -2% | / | ?
Cn1cnc(S(=O)(=O)N2CCCC(C(=O)Nc3cccc(C#N)c3)C2)c1 (configuration not stated) | -9% | 17% | -18% | 3% | / | 17%
COCCN(C(=O)c1cc2c(s1)CCC2)c1c(N)n(CC(C)C)c(=O)[nH]c1=O | ? | 1% | -6% | 4% | -13 | ?
COCCN1CCN(C(=O)c2cnn(-c3ncc4c(n3)-c3ccc(OC)cc3CC4)c2C2CC2)CC1 | / | 7%[9.04 µM] | -17% | / | / | /
CCOc1ccc(CCN2C(=S)N([C@@H](Cc3ccccc3)CN3CCCC3CN3C(=S)NC[C@@H]3Cc3ccccc3)C[C@@H]2Cc2ccc(O)cc2)cc1 (some centres not stated) | / | 21µM* | 23µM* | / | -4 | /
COC(=O)[C@@H]1C[C@@]1(C)[C@@H](NC(=O)OCc1ccccc1)c1ccccc1 | 2% | / | / | / | / | /
CCCn1c(=O)c2sccc2n2c(CCCC(=O)Nc3ccc(Oc4ccccc4)cc3)nnc12 | 5% | 10µM* | 15µM* | -40% | / | 18µM*
COc1cc(CN2C(=O)C(CCc3ccccc3)ON=C2c2cnccn2)cc(OC)c1 (configuration not stated) | / | ? | ? | -4% | -29 | -5%
CCOc1ccccc1NC(=S)NCc1ccccc1 | / | 10µM* | ? | -19% | 24 | -24%
Oc1ccc([C@@H]2CNCCc3c2cc(O)c(O)c3Cl)cc1 | 12%[56.1 µM] | ? | 30µM* | / | / | /
CN(CCO)S(=O)(=O)c1ccc2c(c1)C(=NO)c1cc(S(=O)(=O)N(C)CCO)ccc1-2 | -3% | -22% | 12µM* | -32% | -25 | -2%
COc1ccc(OC)c(CN2CCN(Cc3cccc4ccccc34)CC2)c1 | -2% | ? | ? | 4% | -29 | -10%
Oc1ccccc1-c1cc(-c2ccc(F)cc2)n[nH]1 | / | ? | 15µM* | -27% | 18 | -24%
O=C(Nc1cnn(Cc2ccc(F)cc2)c1)C(c1ccccc1)c1ccccc1 | 5% | ? | 21µM* | -5% | -6 | 13µM*
Cn1cccc1-c1cc2n(n1)CCC(=O)N2CCCC(=O)NCc1ccc(F)cc1 | 7% | -19% | -10% | -2% | / | 6%
